The supplement of paper PMC11732987, “Enantioselective OTUD7B fragment discovery through chemoproteomics screening and high-throughput optimisation” (Communications Chemistry, 2025)
A number with no mark means an inactive call.

Key:
Assay in all cases: log2 ratio of Biotin-Ahx-Ub-VS probe labelling (fragment/DMSO); higher = less target engagement (more negative = stronger competition), active = hit call of the paper (q ≤ 0.05, log2 ratio ≤ -1)
Settings in all cases: compound concentration: 200 uM; treatment time: 3 h
USP9X = USP9X (UniProt Q93008)
Summary of the method: (§1)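 HEK293T lysate (495 µg per sample, in Tris/CHAPS/IGEPAL buffer with protease inhibitors) was exposed in triplicate for 3 h to fragment at 200 µM or to vehicle, then to Biotin-Ahx-Ub-VS at 0.5 µM final for 1 h. Labelled DUBs were enriched on NeutrAvidin, digested with LysC and trypsin, and analysed by diaPASEF LC-MS/MS. Spectronaut label-free quantities were normalised to the global median, and values are average log2 ratios of fragment over vehicle from an unpaired t-test. Only proteins with ≥2 unique peptides were used.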

UniProt O00487 = biological target: UniProt O00487
UniProt O00487, sequence (O00487 whole entry): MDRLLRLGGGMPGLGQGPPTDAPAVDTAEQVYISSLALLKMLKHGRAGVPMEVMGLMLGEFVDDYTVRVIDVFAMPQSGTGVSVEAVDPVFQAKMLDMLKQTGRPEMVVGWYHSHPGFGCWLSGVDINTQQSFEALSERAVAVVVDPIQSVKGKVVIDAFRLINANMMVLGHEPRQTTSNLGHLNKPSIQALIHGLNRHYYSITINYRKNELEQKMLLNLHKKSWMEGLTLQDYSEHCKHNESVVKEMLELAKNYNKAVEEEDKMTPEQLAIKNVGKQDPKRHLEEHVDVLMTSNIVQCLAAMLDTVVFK
Summary of the method: as §1

UniProt O00507 = biological target: UniProt O00507
UniProt O00507, sequence (O00507 whole entry): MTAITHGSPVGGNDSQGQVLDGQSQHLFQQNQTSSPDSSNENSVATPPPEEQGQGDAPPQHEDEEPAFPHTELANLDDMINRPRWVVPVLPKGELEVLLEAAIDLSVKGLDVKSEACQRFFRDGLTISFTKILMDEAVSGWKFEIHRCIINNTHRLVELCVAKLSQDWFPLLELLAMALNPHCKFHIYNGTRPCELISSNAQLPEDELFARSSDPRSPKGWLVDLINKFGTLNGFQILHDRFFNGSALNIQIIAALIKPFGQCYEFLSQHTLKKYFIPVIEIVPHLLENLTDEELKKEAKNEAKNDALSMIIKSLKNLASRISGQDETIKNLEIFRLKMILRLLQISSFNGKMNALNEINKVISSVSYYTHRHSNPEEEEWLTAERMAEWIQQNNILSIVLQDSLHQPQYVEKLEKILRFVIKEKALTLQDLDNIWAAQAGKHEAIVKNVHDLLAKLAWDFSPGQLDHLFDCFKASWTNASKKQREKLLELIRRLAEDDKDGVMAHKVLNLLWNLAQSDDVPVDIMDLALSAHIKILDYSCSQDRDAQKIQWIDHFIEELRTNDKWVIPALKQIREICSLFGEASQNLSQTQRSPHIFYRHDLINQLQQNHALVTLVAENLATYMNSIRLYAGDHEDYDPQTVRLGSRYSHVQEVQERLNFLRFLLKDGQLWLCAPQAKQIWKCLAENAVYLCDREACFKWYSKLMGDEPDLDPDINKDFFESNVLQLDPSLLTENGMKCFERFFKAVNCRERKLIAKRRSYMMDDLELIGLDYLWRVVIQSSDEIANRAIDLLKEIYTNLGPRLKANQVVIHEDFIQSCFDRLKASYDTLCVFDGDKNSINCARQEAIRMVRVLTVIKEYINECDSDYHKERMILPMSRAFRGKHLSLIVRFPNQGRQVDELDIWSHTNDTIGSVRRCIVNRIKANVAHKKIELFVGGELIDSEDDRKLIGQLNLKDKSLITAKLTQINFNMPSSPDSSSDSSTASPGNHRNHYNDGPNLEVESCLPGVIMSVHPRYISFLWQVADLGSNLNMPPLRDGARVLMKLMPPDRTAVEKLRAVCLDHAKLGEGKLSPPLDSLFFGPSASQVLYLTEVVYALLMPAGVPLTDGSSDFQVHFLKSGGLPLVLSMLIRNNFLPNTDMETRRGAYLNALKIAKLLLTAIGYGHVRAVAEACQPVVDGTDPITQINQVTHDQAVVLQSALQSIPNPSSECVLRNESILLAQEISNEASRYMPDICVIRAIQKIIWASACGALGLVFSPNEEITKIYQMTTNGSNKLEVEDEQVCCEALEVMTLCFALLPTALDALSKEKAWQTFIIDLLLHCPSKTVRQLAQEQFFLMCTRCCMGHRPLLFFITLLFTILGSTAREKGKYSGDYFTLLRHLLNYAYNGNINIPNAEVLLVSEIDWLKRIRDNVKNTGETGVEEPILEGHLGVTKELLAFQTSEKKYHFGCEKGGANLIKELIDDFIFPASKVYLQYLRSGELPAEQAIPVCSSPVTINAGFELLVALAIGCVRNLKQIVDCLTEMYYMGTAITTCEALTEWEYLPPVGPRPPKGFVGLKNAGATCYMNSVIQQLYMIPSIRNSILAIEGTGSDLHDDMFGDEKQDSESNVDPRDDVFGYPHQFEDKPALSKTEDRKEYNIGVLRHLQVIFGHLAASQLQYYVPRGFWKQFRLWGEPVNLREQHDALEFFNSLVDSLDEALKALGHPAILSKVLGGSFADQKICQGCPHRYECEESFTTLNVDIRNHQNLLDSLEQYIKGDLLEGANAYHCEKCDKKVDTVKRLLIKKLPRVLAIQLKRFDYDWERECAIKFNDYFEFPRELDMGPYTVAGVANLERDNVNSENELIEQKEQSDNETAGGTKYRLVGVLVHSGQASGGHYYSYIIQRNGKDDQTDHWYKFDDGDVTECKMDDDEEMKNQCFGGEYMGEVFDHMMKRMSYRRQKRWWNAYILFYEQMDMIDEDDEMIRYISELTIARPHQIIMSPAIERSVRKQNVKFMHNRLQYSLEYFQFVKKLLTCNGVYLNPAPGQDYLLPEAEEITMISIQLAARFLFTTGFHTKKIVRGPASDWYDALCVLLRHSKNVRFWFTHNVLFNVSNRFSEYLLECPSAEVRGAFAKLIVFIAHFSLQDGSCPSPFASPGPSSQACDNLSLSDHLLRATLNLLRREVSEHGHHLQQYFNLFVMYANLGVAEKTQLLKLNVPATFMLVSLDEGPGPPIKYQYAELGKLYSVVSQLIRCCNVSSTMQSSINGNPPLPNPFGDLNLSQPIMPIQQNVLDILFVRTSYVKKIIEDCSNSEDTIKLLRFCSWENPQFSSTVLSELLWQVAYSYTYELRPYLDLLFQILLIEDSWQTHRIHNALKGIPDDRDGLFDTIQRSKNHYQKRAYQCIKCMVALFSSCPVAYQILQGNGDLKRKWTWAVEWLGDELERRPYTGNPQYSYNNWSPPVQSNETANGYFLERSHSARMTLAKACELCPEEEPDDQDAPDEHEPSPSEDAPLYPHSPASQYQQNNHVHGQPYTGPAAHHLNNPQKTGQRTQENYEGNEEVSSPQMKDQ
Summary of the method: as §1

UniProt P51784 = biological target: UniProt P51784
UniProt P51784, sequence (P51784 whole entry): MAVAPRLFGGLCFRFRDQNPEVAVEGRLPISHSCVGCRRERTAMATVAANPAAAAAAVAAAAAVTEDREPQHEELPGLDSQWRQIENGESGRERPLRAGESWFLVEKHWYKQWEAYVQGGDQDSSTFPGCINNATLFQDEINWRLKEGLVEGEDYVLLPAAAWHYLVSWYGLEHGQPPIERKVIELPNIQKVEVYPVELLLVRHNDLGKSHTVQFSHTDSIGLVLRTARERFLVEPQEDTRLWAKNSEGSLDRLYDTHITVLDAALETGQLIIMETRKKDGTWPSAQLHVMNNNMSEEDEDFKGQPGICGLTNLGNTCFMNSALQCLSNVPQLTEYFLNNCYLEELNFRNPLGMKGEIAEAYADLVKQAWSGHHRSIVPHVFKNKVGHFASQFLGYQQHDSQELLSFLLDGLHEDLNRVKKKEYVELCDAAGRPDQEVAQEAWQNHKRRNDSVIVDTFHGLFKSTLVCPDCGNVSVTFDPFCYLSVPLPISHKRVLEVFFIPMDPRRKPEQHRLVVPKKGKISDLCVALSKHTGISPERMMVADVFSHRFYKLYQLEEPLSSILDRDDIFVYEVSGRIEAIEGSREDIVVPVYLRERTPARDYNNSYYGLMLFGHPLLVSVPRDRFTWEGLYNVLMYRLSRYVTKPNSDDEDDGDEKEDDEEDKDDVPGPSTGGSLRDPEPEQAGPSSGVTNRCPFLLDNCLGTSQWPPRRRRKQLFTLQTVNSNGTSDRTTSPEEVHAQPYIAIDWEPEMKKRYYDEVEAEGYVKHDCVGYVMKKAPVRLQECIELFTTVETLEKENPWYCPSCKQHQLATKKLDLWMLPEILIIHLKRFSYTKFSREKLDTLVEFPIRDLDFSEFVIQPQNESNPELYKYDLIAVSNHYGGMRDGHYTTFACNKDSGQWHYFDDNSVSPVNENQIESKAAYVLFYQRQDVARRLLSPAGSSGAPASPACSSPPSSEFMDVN
Summary of the method: as §1

UniProt Q5T2D3 = biological target: T1, UniProt Q5T2D3
T1 sequence (whole entry): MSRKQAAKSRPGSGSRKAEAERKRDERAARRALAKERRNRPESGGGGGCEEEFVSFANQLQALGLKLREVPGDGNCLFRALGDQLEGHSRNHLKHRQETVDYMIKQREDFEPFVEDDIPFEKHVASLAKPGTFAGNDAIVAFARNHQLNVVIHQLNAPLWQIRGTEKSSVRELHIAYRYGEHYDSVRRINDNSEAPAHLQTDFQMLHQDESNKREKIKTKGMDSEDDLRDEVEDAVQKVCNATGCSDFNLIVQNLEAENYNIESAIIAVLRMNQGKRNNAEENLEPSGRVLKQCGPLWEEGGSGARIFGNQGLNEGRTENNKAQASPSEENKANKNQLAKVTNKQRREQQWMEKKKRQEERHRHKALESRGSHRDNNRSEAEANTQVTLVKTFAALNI
Summary of the method: as §1

UniProt Q8TE49 = biological target: T2, UniProt Q8TE49
T2 sequence (whole entry): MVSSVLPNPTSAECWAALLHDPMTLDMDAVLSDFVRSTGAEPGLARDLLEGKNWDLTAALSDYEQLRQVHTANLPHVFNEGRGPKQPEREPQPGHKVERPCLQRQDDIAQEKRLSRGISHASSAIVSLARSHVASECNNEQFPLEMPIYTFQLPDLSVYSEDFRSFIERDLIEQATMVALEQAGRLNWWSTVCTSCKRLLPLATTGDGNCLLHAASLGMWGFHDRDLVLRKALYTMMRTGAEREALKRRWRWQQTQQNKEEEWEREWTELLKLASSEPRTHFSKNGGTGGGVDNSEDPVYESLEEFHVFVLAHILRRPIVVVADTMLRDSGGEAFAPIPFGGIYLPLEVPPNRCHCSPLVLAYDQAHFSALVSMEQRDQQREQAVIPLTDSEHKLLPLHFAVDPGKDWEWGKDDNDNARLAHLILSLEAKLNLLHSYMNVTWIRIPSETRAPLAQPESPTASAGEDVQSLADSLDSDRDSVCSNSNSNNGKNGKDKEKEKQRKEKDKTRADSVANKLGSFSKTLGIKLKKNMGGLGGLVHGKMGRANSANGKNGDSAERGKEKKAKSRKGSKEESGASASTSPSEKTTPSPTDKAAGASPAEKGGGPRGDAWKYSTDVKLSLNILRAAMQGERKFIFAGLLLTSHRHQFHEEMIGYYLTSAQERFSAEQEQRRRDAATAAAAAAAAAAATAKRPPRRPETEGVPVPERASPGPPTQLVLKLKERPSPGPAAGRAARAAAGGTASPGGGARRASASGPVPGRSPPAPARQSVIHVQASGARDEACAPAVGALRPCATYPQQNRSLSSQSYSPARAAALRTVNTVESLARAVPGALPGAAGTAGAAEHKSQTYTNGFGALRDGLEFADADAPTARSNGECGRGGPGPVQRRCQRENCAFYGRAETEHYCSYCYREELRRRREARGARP
Summary of the method: as §1

UniProt Q9P2H5 = biological target: T3, UniProt Q9P2H5
T3 sequence (whole entry): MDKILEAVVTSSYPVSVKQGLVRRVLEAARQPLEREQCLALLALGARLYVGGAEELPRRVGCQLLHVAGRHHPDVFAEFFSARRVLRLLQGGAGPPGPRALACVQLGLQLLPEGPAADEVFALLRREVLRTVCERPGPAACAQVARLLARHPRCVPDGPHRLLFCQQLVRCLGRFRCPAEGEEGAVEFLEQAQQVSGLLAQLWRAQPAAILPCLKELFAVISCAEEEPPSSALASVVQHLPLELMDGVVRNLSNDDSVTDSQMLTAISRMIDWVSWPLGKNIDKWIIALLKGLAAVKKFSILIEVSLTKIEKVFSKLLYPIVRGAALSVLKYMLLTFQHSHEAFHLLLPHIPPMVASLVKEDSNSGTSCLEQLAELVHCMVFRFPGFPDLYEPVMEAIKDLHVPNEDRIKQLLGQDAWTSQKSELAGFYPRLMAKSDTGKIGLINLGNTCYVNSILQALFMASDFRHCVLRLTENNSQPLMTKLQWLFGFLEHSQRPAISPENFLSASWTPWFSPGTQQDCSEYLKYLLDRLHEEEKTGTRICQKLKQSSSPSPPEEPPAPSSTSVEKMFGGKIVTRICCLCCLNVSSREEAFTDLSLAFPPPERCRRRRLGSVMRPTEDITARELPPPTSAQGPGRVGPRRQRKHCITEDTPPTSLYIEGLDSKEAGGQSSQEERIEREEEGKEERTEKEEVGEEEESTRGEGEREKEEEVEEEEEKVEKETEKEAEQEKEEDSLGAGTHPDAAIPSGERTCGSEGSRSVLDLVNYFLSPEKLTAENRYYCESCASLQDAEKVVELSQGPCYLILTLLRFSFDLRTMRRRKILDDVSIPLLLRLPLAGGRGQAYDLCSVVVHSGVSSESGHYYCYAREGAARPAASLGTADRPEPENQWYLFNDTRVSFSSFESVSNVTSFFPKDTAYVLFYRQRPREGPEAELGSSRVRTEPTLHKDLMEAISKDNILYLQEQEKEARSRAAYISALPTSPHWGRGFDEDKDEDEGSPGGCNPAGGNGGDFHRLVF
Summary of the method: as §1

UniProt Q9UGI0 = biological target: T4, UniProt Q9UGI0
T4 sequence (whole entry): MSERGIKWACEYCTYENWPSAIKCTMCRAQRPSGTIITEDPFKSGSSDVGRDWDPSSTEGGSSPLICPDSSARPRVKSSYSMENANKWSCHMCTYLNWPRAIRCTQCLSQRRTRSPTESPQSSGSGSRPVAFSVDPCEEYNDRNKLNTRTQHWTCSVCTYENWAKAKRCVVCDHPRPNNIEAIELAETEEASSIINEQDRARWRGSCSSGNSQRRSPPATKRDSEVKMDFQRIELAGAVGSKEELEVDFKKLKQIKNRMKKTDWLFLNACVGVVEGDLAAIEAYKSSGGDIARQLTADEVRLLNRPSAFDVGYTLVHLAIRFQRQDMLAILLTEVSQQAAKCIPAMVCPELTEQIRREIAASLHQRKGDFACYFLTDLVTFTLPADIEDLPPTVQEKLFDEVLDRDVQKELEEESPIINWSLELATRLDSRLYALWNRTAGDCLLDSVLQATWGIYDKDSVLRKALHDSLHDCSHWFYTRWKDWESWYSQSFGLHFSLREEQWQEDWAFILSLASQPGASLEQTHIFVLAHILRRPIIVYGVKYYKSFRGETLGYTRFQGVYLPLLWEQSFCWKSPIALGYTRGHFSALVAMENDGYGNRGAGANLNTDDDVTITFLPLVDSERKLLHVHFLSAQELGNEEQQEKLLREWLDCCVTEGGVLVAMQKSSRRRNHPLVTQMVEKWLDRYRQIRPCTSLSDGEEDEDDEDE
Summary of the method: as §1

YOD1 = biological target: T5, YOD1 (UniProt Q5VVQ6)
T5 sequence (whole entry): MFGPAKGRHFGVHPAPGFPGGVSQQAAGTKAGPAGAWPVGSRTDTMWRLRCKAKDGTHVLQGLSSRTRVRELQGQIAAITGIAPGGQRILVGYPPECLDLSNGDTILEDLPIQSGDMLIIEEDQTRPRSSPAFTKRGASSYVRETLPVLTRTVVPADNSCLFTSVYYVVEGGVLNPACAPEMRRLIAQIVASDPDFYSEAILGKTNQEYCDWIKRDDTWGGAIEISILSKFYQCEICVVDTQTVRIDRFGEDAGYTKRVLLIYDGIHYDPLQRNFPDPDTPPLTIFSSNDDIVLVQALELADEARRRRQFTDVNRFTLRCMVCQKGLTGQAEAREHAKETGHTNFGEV
Summary of the method: as §1

Structure (SMILES): Cc1c(C#N)c(NC(=O)CCl)n(Cc2ccco2)c1C
- log2 ratio of Biotin-Ahx-Ub-VS probe labelling (USP9X): -0.241
- log2 ratio of Biotin-Ahx-Ub-VS probe labelling (UniProt O00487): -0.177
- log2 ratio of Biotin-Ahx-Ub-VS probe labelling (UniProt O00507): -0.255
- log2 ratio of Biotin-Ahx-Ub-VS probe labelling (UniProt P51784): -0.349
- log2 ratio of Biotin-Ahx-Ub-VS probe labelling (UniProt Q5T2D3): -0.169
- log2 ratio of Biotin-Ahx-Ub-VS probe labelling (UniProt Q8TE49): -2.48 (active)
- log2 ratio of Biotin-Ahx-Ub-VS probe labelling (UniProt Q9P2H5): -0.304
- log2 ratio of Biotin-Ahx-Ub-VS probe labelling (UniProt Q9UGI0): -0.313
- log2 ratio of Biotin-Ahx-Ub-VS probe labelling (YOD1): -0.0342
